Source: PubChem BioAssay (NCATS)
Results filed as inconclusive are left out. Activity calls are given as the source filed them. The call rests on the fitted dose curve; in most records, active means well fitted curve in the direction sought with a large enough effect; inconclusive means small, poorly fitted or top-dose-only effect, or another doubt; inactive means no such curve, though single readings can be large; an effect the other way counts as inactive or inconclusive.

What was measured:
HEK293T [1] = experiment: qHTS assay to identify novel small-molecules to repurpose for Merkel cell carcinoma treatment (AID 1296009); details: MCC and control cell lines, CellTiter-Glo viability, 72 h; at 44.8 µM (top of the series) unless noted; further: nearly all actives have a fitted effect of over 60% in size
How it was run: (§1)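 Luminescence from CellTiter-Glo, read 10 min after addition at room temperature, reported viability following a 72 hr, 37 degree celsius treatment with NPC or MIPE compounds in titration; values normalized to plate controls.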

MCC-13 = experiment: as above; details: MCC and control cell lines, CellTiter-Glo viability, 72 h; series mostly up to 46 µM
How it was run: as §1

MCC-26 = experiment: as above; details: MCC and control cell lines, CellTiter-Glo viability, 72 h; series mostly up to 46 µM
How it was run: as §1

MKL-1 = experiment: as above; details: MCC and control cell lines, CellTiter-Glo viability, 72 h; series mostly up to 46 µM
How it was run: as §1

MKL-2 = experiment: as above; details: MCC and control cell lines, CellTiter-Glo viability, 72 h; series mostly up to 46 µM
How it was run: as §1

UISO = experiment: as above; details: MCC and control cell lines, CellTiter-Glo viability, 72 h; series mostly up to 46 µM
How it was run: as §1

WaGa = experiment: as above; details: MCC and control cell lines, CellTiter-Glo viability, 72 h; series mostly up to 46 µM
How it was run: as §1

C33A = experiment: Primary qHTS to identify gynecologic anti-cancer compounds using libraries of approved drugs and bioactive compounds (AID 1345084); details: Gynecologic cancer cell panel viability, ATPlite luminescence, 48 h; series mostly up to 57.5 µM; further: nearly all actives have a fitted effect of over 55% in size
How it was run: (§2)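 Five-concentration response, 48 h; readout is ATP-driven luciferase luminescence.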

CASKI = experiment: as above; details: Gynecologic cancer cell panel viability, ATPlite luminescence, 48 h; series mostly up to 57.5 µM
How it was run: as §2

Es-2 = experiment: as above; details: Gynecologic cancer cell panel viability, ATPlite luminescence, 48 h; series mostly up to 57.5 µM
How it was run: as §2

HeLa = experiment: as above; details: Gynecologic cancer cell panel viability, ATPlite luminescence, 48 h; series mostly up to 57.5 µM
How it was run: as §2

Hek293T [2] = experiment: as above; details: Gynecologic cancer cell panel viability, ATPlite luminescence, 48 h, control line for the selectivity index; series mostly up to 57.5 µM
How it was run: as §2

JEG-3 = experiment: as above; details: Gynecologic cancer cell panel viability, ATPlite luminescence, 48 h; series mostly up to 57.5 µM
How it was run: as §2

OV90 = experiment: as above; details: Gynecologic cancer cell panel viability, ATPlite luminescence, 48 h; series mostly up to 57.5 µM
How it was run: as §2

PA-1 = experiment: as above; details: Gynecologic cancer cell panel viability, ATPlite luminescence, 48 h; series mostly up to 57.5 µM
How it was run: as §2

SKOV3 = experiment: as above; details: Gynecologic cancer cell panel viability, ATPlite luminescence, 48 h; series mostly up to 57.5 µM
How it was run: as §2

Tov-21-G = experiment: as above; details: Gynecologic cancer cell panel viability, ATPlite luminescence, 48 h; series mostly up to 57.5 µM
How it was run: as §2

Tov112D = experiment: as above; details: Gynecologic cancer cell panel viability, ATPlite luminescence, 48 h; series mostly up to 57.5 µM
How it was run: as §2

CAOV3 = experiment: as above; details: Gynecologic cancer cell panel viability, ATPlite luminescence, 48 h; series mostly up to 57.5 µM
How it was run: as §2

Measured: Potency

CC(=O)Nc1ccc(C(=O)O)cc1
not listed: CAOV3
inactive: all other assays above

CCN(CC)S(=O)(=O)c1ccc(C(=O)O)cc1
inactive: all assays above

CCOC(=O)[C@H](CCc1ccccc1)N[C@@H](C)C(=O)N1Cc2cc(OC)c(OC)cc2C[C@H]1C(=O)O
inactive: all assays above

CNCc1ccccc1
not listed: JEG-3 | OV90
inactive: all other assays above

O=C1CC[C@@H](C(=O)O)N1
inactive: all assays above

CC(C)=CCC/C(C)=C/CO
inactive: all assays above

COc1ccc2cc(CCC(C)=O)ccc2c1
not listed: Hek293T [2] | JEG-3 | OV90 | SKOV3 | CAOV3
inactive: all other assays above

CC(=O)[C@@]1(O)CC[C@H]2[C@@H]3C[C@H](C)C4=CC(=O)C=C[C@]4(C)[C@@]3(F)[C@@H](O)C[C@@]21C
not listed: SKOV3
inactive: all other assays above

C[C@@H]1O[C@@H](OC[C@H]2O[C@@H](Oc3c(-c4ccc(O)c(O)c4)oc4cc(O)cc(O)c4c3=O)[C@H](O)[C@@H](O)[C@@H]2O)[C@H](O)[C@H](O)[C@H]1O
not listed: CAOV3
inactive: all other assays above

OC[C@@H](O)[C@@H](O)[C@H](O)[C@H](O)CO
not listed: Hek293T [2]
inactive: all other assays above

COc1cc(C(=O)NCCCCCC(=O)O)cc(OC)c1OC
not listed: PA-1 | SKOV3
inactive: all other assays above

C[C@@H](N)C(=O)O
not listed: CAOV3
inactive: all other assays above

Cc1ccsc1C(=CCCN1CCC[C@@H](C(=O)O)C1)c1sccc1C
inactive: all assays above
